Assay results as given in PubChem BioAssay AID1159580 (chemical genetic matrix, 2015).
Screen size: about 5,500 compounds; about 2,000 (36%) were called active. Roughly 18% stayed inconclusive and do not appear here. Rule as the data show it: active = normalized growth mostly below about 0.91 (no sharp cut-off); inconclusive = no clear call, values can overlap the other calls; inactive = mostly above about 0.92. The list shows a part of the results.

Test: chemical genetic growth profiling, strain panel (AID 1159580);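 also: tested at 20 µM; growth read once vehicle control cultures reached saturation at 30 °C; 1 = growth at the plate median or of vehicle wells; lower values mean less growth of the strain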
Settings: growth OD
[1] = S. cerevisiae deletion strains, locus YBR229C, strain ROT2, hits give low values
[2] = S. cerevisiae deletion strains, locus YCL061C, strain MRC1, hits give low values
[3] = S. cerevisiae deletion strains, locus YDL101C, strain DUN1, hits give low values
[4] = S. cerevisiae deletion strains, locus YDL134C, strain PPH21, hits give low values
[5] = S. cerevisiae deletion strains, locus YDR150W, strain NUM1, hits give low values
[6] = S. cerevisiae deletion strains, locus YEL061C, strain CIN8, hits give low values
[7] = S. cerevisiae deletion strains, locus YGR078C, strain PAC10, hits give low values
[8] = S. cerevisiae deletion strains, locus YHR030C, strain SLT2, hits give low values
[9] = S. cerevisiae deletion strains, locus YHR087W, strain rtc3, hits give low values
[10] = S. cerevisiae deletion strains, locus YJR043C, strain POL32, hits give low values
[11] = S. cerevisiae deletion strains, locus YJR075W, strain HOC1, hits give low values
[12] = S. cerevisiae deletion strains, locus YLR039C, strain RIC1, hits give low values
[13] = S. cerevisiae deletion strains, locus YLR058C, strain SHM2 (second series), hits give low values
[14] = S. cerevisiae deletion strains, locus YLR085C, strain ARP6, hits give low values
[15] = S. cerevisiae deletion strains, locus YLR262C, strain YPT6, hits give low values
[16] = S. cerevisiae deletion strains, locus YML094W, strain GIM5, hits give low values
[17] = S. cerevisiae deletion strains, locus YMR219W, strain ESC1, hits give low values
[18] = S. cerevisiae deletion strains, locus YMR263W, strain SAP30, hits give low values
[19] = S. cerevisiae deletion strains, locus YNL153C, strain GIM3, hits give low values
[20] = S. cerevisiae deletion strains, locus YNL298W, strain CLA4 (second series), hits give low values
[21] = S. cerevisiae deletion strains, locus YNL322C, strain KRE1, hits give low values
[22] = S. cerevisiae deletion strains, locus YNR030W, strain Alg12, hits give low values
[23] = S. cerevisiae deletion strains, locus YPL055C, strain LGE1, hits give low values
[24] = S. cerevisiae deletion strains, locus YPL241C, strain CIN2, hits give low values
[25] = S. cerevisiae deletion strains, locus YPR135W, strain CTF4, hits give low values

Measured: normalized growth

Cc1ccc(OCC(=O)NN)c2c1CCC2
inactive: [1] 1 | [2] 0.994 | [3] 1.03 | [4] 1.01 | [5] 1.01 | [6] 1.01 | [7] 0.989 | [8] 0.985 | [9] 1.04 | [10] 0.99 | [11] 0.989 | [12] 0.867 | [13] 1.01 | [14] 1.01 | [15] 0.913 | [16] 1.01 | [17] 0.991 | [18] 1.01 | S. cerevisiae deletion strains, locus YMR307W, strain GAS1, hits give low values 0.963 | [19] 1 | [20] 0.989 | [21] 0.997 | [22] 1.01 | S. cerevisiae deletion strains, locus YOL006C, strain TOP1, hits give low values 1.01 | [23] 1.01 | [24] 1.01 | [25] 0.982 | S. cerevisiae strains, strain wild type, hits give low values 1.01

Cc1cc(Br)c(OCC(=O)NN)c2c1CCC2
inactive: S. cerevisiae deletion strains, locus YAL013W, strain DEP1, hits give low values 1 | [1] 1 | [2] 1.01 | [3] 0.995 | [4] 1 | [5] 1.05 | [6] 0.985 | [7] 0.999 | [8] 0.856 | [9] 0.993 | [10] 0.998 | [11] 0.989 | S. cerevisiae deletion strains, locus YKL190W, strain CNB1, hits give low values 0.989 | [13] 0.999 | [14] 0.947 | [16] 0.975 | [17] 1 | [18] 0.961 | [19] 1.02 | [20] 0.979 | [21] 0.994 | [22] 0.997 | [23] 0.915 | [24] 1.02 | [25] 0.906
active: [12] 0.608 | [15] 0.584
